Assay results as given in ChEMBL document CHEMBL3988442, “University of Dundee, Small-Polar-MMV Screening Library” (2021).
The whole screen tested about 85,000 compounds, of which about 440 (0.52%) showed an effect of 50% or more. Only a selection was taken, and strong results are over-represented in it overall.

Assay: In vitro enzyme assay to detect hydrolysis of chlorophenol red-beta-D-[…] directly proportional to the number of Toxoplasma stably expressing beta-galactosidase
Format: functional, organism-based, Toxoplasma gondii
Parameters: scale not given: in the data most compounds retested in dose-response had high values

For `COc1ccc(CC(=O)NCC2CCCNC2)cc1F` (stereo not given), the “Percent Effect” value (50 µM) was 55.41%.
In the case of `COCCNC(=O)c1cn(CC2CCCNC2)nn1` (stereo not given), the “Percent Effect” value (50 µM) was -4.648%.
With `Cc1ccc(OCCN2CCOCC2)cc1` the “Percent Effect” value (50 µM) was -4.655%.
For `CN1CCOC(C(=O)N(C)Cc2cccc(O)c2)C1` (stereo not given), the “Percent Effect” value (50 µM) was -4.809%.
In the case of `CC(=O)NCCNC(=O)CC(C)C1CCCCC1` (stereo not given), the “Percent Effect” value (50 µM) was -13.76%.
With `CC(=O)NCCCNCc1ccc(Cl)c2cccnc12` the “Percent Effect” value (10 µM) was -6.901%.
For `CCNCc1ccc(OCc2ccc3c(c2)OCCO3)cc1.Cl`, the “Percent Effect” value (10 µM) was 57.45%.
For `Cc1cn2c(n1)C(CNCc1cccc3c1OCO3)CCC2` (stereo not given), the “Percent Effect” value (10 µM) was 1.818%.
In the case of `CCCC(=O)N(C)Cc1cccc(OC(C)C)c1`, the “Percent Effect” value (10 µM) was 0.05359%.
In the case of `COCCN(Cc1cccs1)C(=O)CC1CCNC1` (stereo not given), the “Percent Effect” value (50 µM) was 11.69%.
For `COCCCNC(=O)Nc1cnn(C)c1`, the “Percent Effect” value (50 µM) was 3.712%.
In the case of `Cc1cccc(CNC(=O)C2CCCCC(=O)N2)c1` (stereo not given), the “Percent Effect” value (50 µM) was -7.628%.
For `COc1ccc(F)c(-c2cc(NCCO)nc(N)n2)c1`, the “Percent Effect” value (10 µM) was 0.663%.
In the case of `COc1cccc(CNCc2ccccn2)c1`, the “Percent Effect” value (50 µM) was 10.94%.
In the case of `CCc1cc(=O)[nH]c(-n2nc(C3CC3)cc2NC(=O)C2CC2)n1`, the “Percent Effect” value (10 µM) was 96.09%.
With `CCOc1ccccc1CNCC1CCN(CC(C)O)CC1` (stereo not given) the “Percent Effect” value (10 µM) was -9.723%.
With `CCn1nc(C)c2nnn(CC(=O)Nc3cccc(F)c3)c(=O)c21` the “Percent Effect” value (10 µM) was -2.626%.
With `Cc1cc(CNC(=O)CCCN2CCCCC2)ccn1` the “Percent Effect” value (50 µM) was -5.389%.
For `Cc1scc(-c2nnc(SCC(N)=O)n2C)c1C`, the “Percent Effect” value (50 µM) was -29.64%.
In the case of `OCCCN(Cc1ccccc1)Cc1ccccn1`, the “Percent Effect” value (50 µM) was -0.1376%.
With `O=C1c2ccc(F)cc2C(=O)N1Cc1ccccn1` the “Percent Effect” value (50 µM) was -3.473%.
In the case of `Cn1cc(CN(C(=O)c2ccc(O)c(Cl)c2)C2CC2)cn1`, the “Percent Effect” value (10 µM) was -12.14%.
With `NC1CCN(Cc2ccccc2)C1=O` (stereo not given) the “Percent Effect” value (50 µM) was 57.3%.
With `CN(Cc1cc(C#N)cs1)Cc1nccn1C` the “Percent Effect” value (50 µM) was -7.444%.
For `OC1(c2ccccc2)CCCNCC1` (stereo not given), the “Percent Effect” value (50 µM) was 3.493%.
For `CCc1nc(CN2CCCC2C(=O)N(C)C)cs1` (stereo not given), the “Percent Effect” value (50 µM) was 6.641%.
In the case of `NC(=O)COc1ccc(CNCCn2cccn2)cc1`, the “Percent Effect” value (50 µM) was 11.26%.
With `O=C(CN1CCN(C(=O)c2ccco2)CC1)NC1CC1` the “Percent Effect” value (50 µM) was 54.85%.
With `CSc1ccc(CN(CCO)Cc2nccn2C)cc1` the “Percent Effect” value (10 µM) was 19.56%.
In the case of `CCc1nc2ccccc2c(=O)n1CC1(O)CCN(C(=O)COC)CC1.Cl`, the “Percent Effect” value (10 µM) was 54.94%.
For `CCC(C#N)NC(=O)c1cnc(OC(C)C)c(Cl)c1` (stereo not given), the “Percent Effect” value (50 µM) was 77.34%.
In the case of `CCn1cc(S(=O)(=O)NCC2CCN(C3CC3)C2)cn1` (stereo not given), the “Percent Effect” value (50 µM) was 3.955%.
With `CC(C)C(NC(=O)Cn1cnnn1)c1cccs1` (stereo not given) the “Percent Effect” value (50 µM) was 19.15%.
With `CC(C)(C)OC(=O)NC[C@@H]1CCC[C@H]1N` the “Percent Effect” value (50 µM) was -4.138%.
With `COC(=O)CC(NC(=O)c1cc(C)n[nH]1)C1CC1` (stereo not given) the “Percent Effect” value (50 µM) was 5.421%.
With `Cn1cccc1C(=O)N1C[C@@H](OCc2cccnc2)[C@H]2OCCC[C@H]21` the “Percent Effect” value (10 µM) was 1.724%.
With `Cc1cnn(-c2cncc(C(N)=O)c2)c1` the “Percent Effect” value (10 µM) was 0.2718%.
For `Cc1c[nH]nc1C1CCN(C(=O)C2CCCC2)C1` (stereo not given), the “Percent Effect” value (10 µM) was 6.331%.
With `COCC(=O)N1CCCCCC1C1CCNCC1` (stereo not given) the “Percent Effect” value (50 µM) was -2.687%.
With `Cc1cccc(Cn2cc(Br)c(NS(C)(=O)=O)n2)c1` the “Percent Effect” value (10 µM) was 46.94%.
For `Nc1c[nH]nc1-c1ccccn1`, the “Percent Effect” value (50 µM) was 64.31%.
For `CCOCC(=O)N(Cc1ccc(O)c(OC)c1)C1CC1`, the “Percent Effect” value (50 µM) was -4.406%.
With `CC(C)[C@@H]1CN(C(=O)c2ccc(O)cn2)C[C@H]1N(C)C` the “Percent Effect” value (50 µM) was -13.98%.
For `Nc1cccnc1NCc1cccnc1`, the “Percent Effect” value (50 µM) was 56.86%.
With `CCOc1cccc(NC(=O)NCCN(C)C)n1` the “Percent Effect” value (50 µM) was -13.49%.
For `CCC(N)(CC)CNS(=O)(=O)c1ccc2c(c1)CCO2`, the “Percent Effect” value (50 µM) was -2.355%.
With `COc1ccc(CN2CCCNCC2)cc1` the “Percent Effect” value (50 µM) was 13.71%.
For `CC(C)NC(=O)CNCc1ccc(Br)o1`, the “Percent Effect” value (50 µM) was 0.3067%.
With `CC(=O)Nc1nc(C(=O)Nc2nccs2)cs1` the “Percent Effect” value (50 µM) was 1.313%.
With `Cc1cc(F)ccc1S(=O)(=O)N1C[C@H](C2CC2)[C@@H](N)C1` the “Percent Effect” value (50 µM) was 8.476%.
For `Cl.NC1CCc2nc(-c3cccnc3)nc(Nc3ccc(F)cc3)c2C1` (stereo not given), the “Percent Effect” value (10 µM) was 24.29%.
In the case of `O=C(Nc1ccc(Br)cn1)C1CCCNC1` (stereo not given), the “Percent Effect” value (50 µM) was 56.99%.
In the case of `CCCNc1cc(-c2c[nH]nc2C2CCN(C(=O)C3CCC3)C2)ccn1` (stereo not given), the “Percent Effect” value (10 µM) was 94.14%.
With `CCN(CC)C(=O)C(C)NC(=O)c1cc(C#N)c[nH]1` (stereo not given) the “Percent Effect” value (50 µM) was -1.389%.
In the case of `OCC1(Cc2ccccc2F)CCCNC1` (stereo not given), the “Percent Effect” value (50 µM) was 2.008%.
In the case of `CC(C)C(CN)N1CCN(C)CC1` (stereo not given), the “Percent Effect” value (50 µM) was 18.88%.
In the case of `COc1ccc(C(=O)NCCCOC(C)c2ccccc2)c(OC)c1` (stereo not given), the “Percent Effect” value (10 µM) was 61.13%.
With `CC[C@H](N)C(=O)N(C)Cc1cccc(OC(F)(F)F)c1` the “Percent Effect” value (50 µM) was 4.147%.
For `N[C@H]1CC[C@@H](n2cc(Br)cn2)CC1`, the “Percent Effect” value (50 µM) was 5.491%.
For `COc1csc(-c2cc(N)[nH]n2)c1`, the “Percent Effect” value (50 µM) was 7.911%.
